# Assay results from ChEMBL document CHEMBL5606460, “ASAP - DENV-2 NS2B-NS3 protease fluorescence single point” (2024).
# The whole screen tested about 2,000 compounds, of which about 110 (5.5%) showed an effect of 50% or more. Only a selection was taken, and strong results are over-represented in it overall.
# Biological target: Genome polyprotein (dengue virus type 2) (UniProt P29990)
smiles,measurement,setting,value
NC(=O)c1cccc(NC(=O)[C@@H](NC(=O)c2ccc(Oc3ccc(C(F)(F)F)cc3)cc2)c2ccc(OCc3ccccc3)cc2)c1,inhibition,"Thailand/16681/1984, Concentration 49.5 uM, Number of replicates 2.0, Standard deviation 0.7362133947681709 %",6.2%
same,inhibition,"Thailand/16681/1984, Concentration 99.01 uM, Number of replicates 2.0, Standard deviation 0.5343411171689955 %",12.7%
same,inhibition,"Thailand/16681/1984, Concentration 198.0 uM, Number of replicates 2.0, Standard deviation 1.7800185360663037 %",24.8%
N=C(N)NCCC[C@H](NC(=O)c1nccs1)C(=O)N[C@@H](CCCCN)C(=O)N[C@@H](C(N)=O)c1ccc(OCc2ccc(C(F)(F)F)cc2)cc1,inhibition,"Thailand/16681/1984, Concentration 49.5 uM, Number of replicates 2.0, Standard deviation 0.01715005842126491 %",96.2%
same,inhibition,"Thailand/16681/1984, Concentration 49.5 uM, Number of replicates 2.0, Standard deviation 0.019135343573522066 %",96.1%
same,inhibition,"Thailand/16681/1984, Concentration 49.5 uM, Number of replicates 2.0, Standard deviation 0.03570815875758177 %",95.6%
same,inhibition,"Thailand/16681/1984, Concentration 49.5 uM, Number of replicates 2.0, Standard deviation 0.054562972907415325 %",95.2%
same,inhibition,"Thailand/16681/1984, Concentration 49.5 uM, Number of replicates 2.0, Standard deviation 0.06140896980473687 %",95.7%
same,inhibition,"Thailand/16681/1984, Concentration 49.5 uM, Number of replicates 2.0, Standard deviation 0.10612104410339795 %",97.2%
same,inhibition,"Thailand/16681/1984, Concentration 49.5 uM, Number of replicates 2.0, Standard deviation 0.10687631562871318 %",95.4%
same,inhibition,"Thailand/16681/1984, Concentration 49.5 uM, Number of replicates 2.0, Standard deviation 0.10916370939109642 %",95.9%
same,inhibition,"Thailand/16681/1984, Concentration 49.5 uM, Number of replicates 2.0, Standard deviation 0.11089004430610264 %",91.3%
same,inhibition,"Thailand/16681/1984, Concentration 49.5 uM, Number of replicates 2.0, Standard deviation 0.12066541576232535 %",96.7%
same,inhibition,"Thailand/16681/1984, Concentration 49.5 uM, Number of replicates 2.0, Standard deviation 0.12893024416791762 %",95%
same,inhibition,"Thailand/16681/1984, Concentration 49.5 uM, Number of replicates 2.0, Standard deviation 0.18367124536344298 %",96.2%
same,inhibition,"Thailand/16681/1984, Concentration 49.5 uM, Number of replicates 2.0, Standard deviation 0.22697527774705212 %",95.7%
same,inhibition,"Thailand/16681/1984, Concentration 49.5 uM, Number of replicates 2.0, Standard deviation 0.262397512284336 %",95.2%
same,inhibition,"Thailand/16681/1984, Concentration 49.5 uM, Number of replicates 2.0, Standard deviation 0.3581065989316027 %",96.5%
same,inhibition,"Thailand/16681/1984, Concentration 49.5 uM, Number of replicates 2.0, Standard deviation 0.6751965592419794 %",94.5%
same,inhibition,"Thailand/16681/1984, Concentration 49.5 uM, Number of replicates 4.0, Standard deviation 0.3877656068031149 %",96.3%
same,inhibition,"Thailand/16681/1984, Concentration 49.8 uM, Number of replicates 2.0, Standard deviation 0.008615490185202914 %",98.3%
same,inhibition,"Thailand/16681/1984, Concentration 49.95 uM, Number of replicates 2.0, Standard deviation 0.5898131133050937 %",90.4%
same,inhibition,"Thailand/16681/1984, Concentration 50.0 uM, Number of replicates 2.0, Standard deviation 2.607110988642393 %",82.5%
same,inhibition,"Thailand/16681/1984, Concentration 98.52 uM, Number of replicates 2.0, Standard deviation 0.0007930351015809821 %",99.7%
same,inhibition,"Thailand/16681/1984, Concentration 99.01 uM, Number of replicates 2.0, Standard deviation 0.014371738167426778 %",98.3%
same,inhibition,"Thailand/16681/1984, Concentration 99.01 uM, Number of replicates 2.0, Standard deviation 0.015720437319775387 %",97.7%
same,inhibition,"Thailand/16681/1984, Concentration 99.01 uM, Number of replicates 2.0, Standard deviation 0.019361925031116632 %",97.6%
same,inhibition,"Thailand/16681/1984, Concentration 99.01 uM, Number of replicates 2.0, Standard deviation 0.03515249470681415 %",98%
same,inhibition,"Thailand/16681/1984, Concentration 99.01 uM, Number of replicates 2.0, Standard deviation 0.051056355111308946 %",98.5%
same,inhibition,"Thailand/16681/1984, Concentration 99.01 uM, Number of replicates 2.0, Standard deviation 0.05114267185705925 %",98.8%
same,inhibition,"Thailand/16681/1984, Concentration 99.01 uM, Number of replicates 2.0, Standard deviation 0.05214610402640662 %",98.2%
same,inhibition,"Thailand/16681/1984, Concentration 99.01 uM, Number of replicates 2.0, Standard deviation 0.05969881927955883 %",97.8%
same,inhibition,"Thailand/16681/1984, Concentration 99.01 uM, Number of replicates 2.0, Standard deviation 0.06259043026219424 %",97.6%
same,inhibition,"Thailand/16681/1984, Concentration 99.01 uM, Number of replicates 2.0, Standard deviation 0.0932706385798204 %",98.3%
same,inhibition,"Thailand/16681/1984, Concentration 99.01 uM, Number of replicates 2.0, Standard deviation 0.1268262734902538 %",98.1%
same,inhibition,"Thailand/16681/1984, Concentration 99.01 uM, Number of replicates 2.0, Standard deviation 0.1304084184388917 %",95.2%
same,inhibition,"Thailand/16681/1984, Concentration 99.01 uM, Number of replicates 2.0, Standard deviation 0.16720632611157116 %",97.6%
same,inhibition,"Thailand/16681/1984, Concentration 99.01 uM, Number of replicates 2.0, Standard deviation 0.19540492798887588 %",98.3%
same,inhibition,"Thailand/16681/1984, Concentration 99.01 uM, Number of replicates 2.0, Standard deviation 0.2057251739026474 %",97.9%
same,inhibition,"Thailand/16681/1984, Concentration 99.01 uM, Number of replicates 2.0, Standard deviation 0.39058866931676656 %",97.1%
same,inhibition,"Thailand/16681/1984, Concentration 99.01 uM, Number of replicates 4.0, Standard deviation 0.160745991426317 %",98.2%
same,inhibition,"Thailand/16681/1984, Concentration 99.5 uM, Number of replicates 2.0, Standard deviation 0.012726325201561474 %",99.3%
same,inhibition,"Thailand/16681/1984, Concentration 99.5 uM, Number of replicates 2.0, Standard deviation 0.04880672492519146 %",99.4%
same,inhibition,"Thailand/16681/1984, Concentration 99.9 uM, Number of replicates 2.0, Standard deviation 0.33233565552852545 %",95.1%
same,inhibition,"Thailand/16681/1984, Concentration 100.0 uM, Number of replicates 2.0, Standard deviation 1.0120962127020525 %",91.1%
same,inhibition,"Thailand/16681/1984, Concentration 198.0 uM, Number of replicates 2.0, Standard deviation 0.008588516202155942 %",97.6%
same,inhibition,"Thailand/16681/1984, Concentration 198.0 uM, Number of replicates 2.0, Standard deviation 0.009273655371549035 %",99.3%
same,inhibition,"Thailand/16681/1984, Concentration 198.0 uM, Number of replicates 2.0, Standard deviation 0.015984782353635714 %",99.5%
same,inhibition,"Thailand/16681/1984, Concentration 198.0 uM, Number of replicates 2.0, Standard deviation 0.02043009475977673 %",99%
same,inhibition,"Thailand/16681/1984, Concentration 198.0 uM, Number of replicates 2.0, Standard deviation 0.03091218457183012 %",99%
same,inhibition,"Thailand/16681/1984, Concentration 198.0 uM, Number of replicates 2.0, Standard deviation 0.034661568215359255 %",98.9%
same,inhibition,"Thailand/16681/1984, Concentration 198.0 uM, Number of replicates 2.0, Standard deviation 0.04180427892619749 %",98.9%
same,inhibition,"Thailand/16681/1984, Concentration 198.0 uM, Number of replicates 2.0, Standard deviation 0.05357033033128675 %",99.3%
same,inhibition,"Thailand/16681/1984, Concentration 198.0 uM, Number of replicates 2.0, Standard deviation 0.055172584924276895 %",99.5%
same,inhibition,"Thailand/16681/1984, Concentration 198.0 uM, Number of replicates 2.0, Standard deviation 0.06522309100757873 %",99.1%
same,inhibition,"Thailand/16681/1984, Concentration 198.0 uM, Number of replicates 2.0, Standard deviation 0.07510635839598934 %",99.3%
same,inhibition,"Thailand/16681/1984, Concentration 198.0 uM, Number of replicates 2.0, Standard deviation 0.08009654525967919 %",99.1%
same,inhibition,"Thailand/16681/1984, Concentration 198.0 uM, Number of replicates 2.0, Standard deviation 0.10986503295031769 %",99.2%
same,inhibition,"Thailand/16681/1984, Concentration 198.0 uM, Number of replicates 2.0, Standard deviation 0.15163694309685882 %",99%
same,inhibition,"Thailand/16681/1984, Concentration 198.0 uM, Number of replicates 2.0, Standard deviation 0.1571827940113163 %",98.9%
same,inhibition,"Thailand/16681/1984, Concentration 198.0 uM, Number of replicates 2.0, Standard deviation 0.24491837126989802 %",98.3%
same,inhibition,"Thailand/16681/1984, Concentration 198.0 uM, Number of replicates 4.0, Standard deviation 0.0821711955101111 %",99.2%
same,inhibition,"Thailand/16681/1984, Concentration 295.6 uM, Number of replicates 2.0, Standard deviation 0.015100035709695026 %",100%
same,inhibition,"Thailand/16681/1984, Concentration 295.6 uM, Number of replicates 2.0, Standard deviation 0.020829309708871917 %",99.9%
